Tau fluor cs = counter-screen for tau fibril formation inhibitors. tau K18 P301L Alexa594 fluorescence, heparin fibrillization. Potency, µM (series often up to 57.7 µM). 280,000 tested, 0.93% active. AID 1463; further: nearly all actives have a fitted effect of over 55% in size
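Human tau K18 P301L (15 uM unlabeled, 0.24 uM Alexa 594-labeled) in 100 mM sodium acetate pH 7 with 20 uM heparin, 6 hr at 37 C. ThT 30 uM added, 1 hr ambient; Alexa 594 FP and total fluorescence read at 555/632 nm.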
NPSR antagonist = neuropeptide S receptor (human) antagonism, cAMP; Q6W5P4; Potency, µM (series often up to 38.3 µM), usual class: inhibitors; CHO-NPSR cells, cAMP TR-FRET, antagonist mode; 220,000 tested, 1% active; AID 1461; further: nearly all actives have a fitted effect of over 50% in size
Target sequence (Q6W5P4 whole entry, looked up): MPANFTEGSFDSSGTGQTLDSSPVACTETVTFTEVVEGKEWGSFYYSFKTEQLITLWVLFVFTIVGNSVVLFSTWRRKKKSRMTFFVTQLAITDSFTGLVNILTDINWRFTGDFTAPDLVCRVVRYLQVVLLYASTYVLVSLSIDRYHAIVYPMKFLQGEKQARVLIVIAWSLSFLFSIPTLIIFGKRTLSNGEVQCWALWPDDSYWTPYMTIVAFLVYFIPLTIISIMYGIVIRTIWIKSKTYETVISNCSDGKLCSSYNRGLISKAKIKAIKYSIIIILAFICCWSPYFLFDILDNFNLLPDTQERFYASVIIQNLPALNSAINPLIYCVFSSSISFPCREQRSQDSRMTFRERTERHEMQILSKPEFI
Tau fibril FP = tau fibrillization inhibition (FP) | 280,000 tested, 0.39% active | K18 P301L tau heparin fibrillization, Alexa594 FP, 6 h | Potency, µM (titrated, usually from 57.7 µM), hits mostly inhibitors | P10636; further: nearly all actives have a fitted effect of over 55% in size
Target sequence (P10636 561-689 P618L limits assumed): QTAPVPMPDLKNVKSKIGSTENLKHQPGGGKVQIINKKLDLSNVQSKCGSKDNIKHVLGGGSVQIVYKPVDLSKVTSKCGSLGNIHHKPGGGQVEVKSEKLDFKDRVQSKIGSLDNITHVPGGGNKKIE
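Quantitative HTS format: compounds meet 15 uM recombinant K18 P301L tau and Alexa 594-tau tracer in 100 mM sodium acetate pH 7; 20 uM heparin triggers fibrillization at 37 C over 6 hr; FP gives the signal.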
KinaseGlo FLuc = counter-screen: inhibitors of Kinase-Glo firefly luciferase; Q27757; Kinase-Glo luciferase, ATP luminescence, 8 min; Potency, µM (series often up to 38.3 µM), actives largely listed as inhibitors; 200,000 tested, 0.28% active; AID 1379; further: nearly all actives have a fitted effect of over 60% in size
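Kinase-Glo luciferase light output from ATP and luciferin was measured with 10 uM ATP, within the enzyme's linear range. Buffer: 50 mM imidazole pH 7.2, 50 mM KCl, 7 mM MgCl2, 0.01% Tween 20, 0.05% BSA; luminescence read after 8 min at ambient temperature.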
Tau ThT inhib = tau fibrillization inhibition (ThT binding); P10636; recombinant tau K18 P301L (four-repeat tau fragment), heparin-induced fibrillization, ThT fluorescence; Potency, µM (series often up to 57.4 µM), hits mostly inhibitors; 270,000 tested, 2.1% active; further: nearly all actives have a fitted effect of over 55% in size
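Aggregation was driven by heparin (20 uM final) acting on recombinant tau […] bearing P301L in 100 mM sodium acetate pH 7; fibrils were detected with Thioflavin T.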
A number is an active result; 0 = inactive; ? = inconclusive; - = not tested or not shown; [ ] = dose if it differs, or a comment. Only some compounds are listed: those with a hit (about 3.3% of all), similar ones and a draw of the others. The call rests on the fitted dose curve; in most records, active means well fitted curve in the direction sought with a large enough effect; inconclusive means small, poorly fitted or top-dose-only effect, or another doubt; inactive means no such curve, though single readings can be large; an effect the other way counts as inactive or inconclusive.

SMILES	Tau fluor cs	NPSR antagonist	Tau fibril FP	KinaseGlo FLuc	Tau ThT inhib
CCCc1cc2c(OC(=O)CC)c(-c3ccc(C(=O)OCC)o3)c(=O)oc2cc1OC	0	0	0	0	25µM
COc1ccc(NC(=O)N2CCC3(CC2)CCN(S(C)(=O)=O)CC3)cc1	-	-	-	0	-
COc1cccc(NC(=O)Cn2c(=O)n(CCc3ccc(OC)c(OC)c3)c(=O)c3ccccc32)c1	0	-	?	-	0
Cc1c(N=Nc2ccc(O)cc2)c(=O)n(-c2ccccc2)n1C	0	0	0	0	0
CC1=NOC(=O)/C1=C\c1ccc(-c2ccc(Br)cc2C(=O)O)o1	0	0	?	-	?
S=C1CCSc2ccc(Cl)cc2N1	0	0	0	0	0
COc1ccc(NS(=O)(=O)c2cccc(C(=O)N/N=C/c3cn(-c4ccccc4)nc3-c3ccc(OC)cc3)c2)cc1	?	0	32µM	-	?
COc1ccc(-c2csc(/C(C#N)=C(\O)CSc3nccn3C)n2)cc1OC	?	0	0	0	17.8µM
Cc1ccc(N=Nc2c(N)nn3c(N)c(C#N)c(C)nc23)cc1	?	0	0	0	1.4µM
O=c1ccc(=O)n(-c2ccccc2)[nH]1	0	0	0	-	0
CCc1nn2c(=O)cc(COc3ccc(/C=C4\C(=N)N5N=C(CC(C)C)SC5=NC4=O)cc3)nc2s1	0	0	0	-	?
CC(C)(C)c1ccc2c(c1)C(=O)c1ccccc1C2=O	0	0	0	-	0
Cc1cccc(N(C)c2nc3ccc(C(=O)c4ccccc4)cc3n3c(C)nnc23)c1	0	-	0	-	?
C=CCn1c(SCC(=O)NC2CCCC2)nc2scc(-c3ccco3)c2c1=O	0	0	?	0	28µM
CC[C@H]1C(c2cccc(Cl)c2)=NN(c2ccccc2)[C@@H]1CO	14.1µM[quencher]	-	0	0	?
C/C(=N\NC(=O)c1nc2ccccn2c1C)c1cc2ccccc2o1	0	0	0	0	?
O=C(Nc1ccc(-n2ccc(C(F)(F)F)n2)cc1)Nc1cccc(Cl)c1	?	?	3.5µM	-	0
C[C@]12CC[C@@H](O)C[C@@H]1CC[C@@H]1[C@@H]2CC[C@]2(C)C=CC[C@@H]12	0	-	0	-	0
Nc1ccc(N(CCO)CCO)cc1	?	0	16µM	0	11µM
Cc1[nH]c(-c2ccco2)nc1C(=O)O	0	0	0	0	0
COc1cccc(Nc2nc(-c3cccs3)nc3ccccc23)c1	?	0	25µM	0	0
COc1ccccc1Nc1nc(N)nc(CSC(=S)N2CCCCC2)n1	?	0	?	-	0
O=C(Oc1ccc(Br)cc1C(=S)N1CCCCC1)c1cc([N+](=O)[O-])cc([N+](=O)[O-])c1	22.4µM[quencher]	0	0	0	?
CCN(CC)c1ccc(/C=N/NC(=O)c2cccc(S(=O)(=O)Nc3ccccc3OC)c2)cc1	?	0	0	0	?
OC[C@H]1O[C@@H](n2cnc3cncnc32)[C@H](O)[C@@H]1O	0	0	0	0	0
SMILES	Tau fluor cs	NPSR antagonist	Tau fibril FP	KinaseGlo FLuc	Tau ThT inhib
c1ccc(COc2ccc(Nc3ncnc4nc[nH]c34)cc2)cc1	14µM[quencher]	0	0	0	?
CCOc1cc(CNc2ccc(O)cc2)cc(Cl)c1OCc1ccccc1	16µM[quencher]	-	0	-	?
CCCCS(=O)(=O)N1C2=NC(C(=O)OC)=C(C(=O)OC)[C@@H]3Nc4ccccc4[C@]23C[C@H]1C(=O)OC	0[11.6 µM]	-	0[11.6 µM]	0[7.66 µM]	0[11.5 µM]
CCCCSc1cnn(-c2ccccc2)c(=O)c1SCCCC	0	12.6µM	0	0	?
Cc1ccc(-n2c(-c3ccc(Br)cc3)c[n+]3c2CCc2ccc4cccnc4c2-3)cc1	0	10µM	0	0	?
Cc1c(N=NC2=C(O)CCCC2=O)c(=O)n(-c2ccccc2)n1C	0	0	?	0	14µM
C/C(=N\Nc1ncc(Cl)cc1Cl)c1ccccn1	0	1.3µM	0	?	?
O=C(/C=C/c1ccc2c(c1)OCO2)c1ccccn1	0	0	0	-	14µM
O=C(/C=C/c1ccco1)N1CCc2ccccc21	0	0	0	10µM	?
COc1ccc(OCC(=O)Nc2nccs2)cc1	0	0	0	10µM	0
CCc1ccc[n+](-c2[nH]c(=O)sc2/C=N/N=C(\[O-])CCn2c3ccccc3c3ccccc32)c1	?	0	0	-	16µM
CCOC(=O)C1=C(N)n2c(s/c(=C/c3ccco3)c2=O)=C(C(=O)OC)C1c1ccco1 (stereo not drawn)	0	0	0	0	14µM
Cc1cccc(C)c1Nc1c(-c2ccc(O)cc2)nc2sccn12	?	-	0	-	?
C[n+]1cc2c3c(ccc2c2ccc4cc5c(cc4c21)OCO5)OCO3	18µM[quencher]	?	?	0	28µM
CC(=Nc1ccccc1O)c1sc2ccccc2c1O	28µM[quencher]	?	0	-	5µM
CCOC(=O)C1=C(C)N=c2s/c(=C/c3ccco3)c(=O)n2C1c1cccc(OC)c1 (stereo not drawn)	0	?	?	0	14µM
CCCCCn1c(=O)[nH]c2cc(C(=O)Nc3ccc(F)c(F)c3)ccc2c1=O	0	-	?	-	0
Cc1ccccc1OCC(=O)N/N=C/c1cccc(Oc2ccc([N+](=O)[O-])cc2[N+](=O)[O-])c1	6.3µM[quencher]	0	0	0	?
CCOC(=O)Nc1c(Cl)n(C)c(=O)n(C)c1=O	0	0	0	-	0
O=C1Nc2ccccc2/C1=N\N=C\C1=C(N2CCOCC2)C(=C\c2ccccc2)/CC1	?	?	?	?	7.1µM
N#Cc1cc(Sc2ccccn2)c(Sc2ccccn2)cc1C#N	0	?	0	0	?
Cc1n[nH]c(C)c1Sc1ccccc1N=Cc1cc(Cl)cc([N+](=O)[O-])c1O	0	0	0	0	10µM
CCCCCC(=O)Cc1cc(O)cc(O)c1C(=O)Oc1cc(CC(=O)CCCCC)c(C(=O)O)c(OC)c1	0	-	0	0	0
Cc1ccc(NC(=O)c2cccs2)cc1[N+](=O)[O-]	0	0	0	0	0
COc1ccc(N/C(=C(/C(Cl)=C(Cl)Cl)[N+](=O)[O-])n2nnc3ccccc32)cc1OC	?	0	?	0	14µM
SMILES	Tau fluor cs	NPSR antagonist	Tau fibril FP	KinaseGlo FLuc	Tau ThT inhib
CC(CNC(=O)c1ccc(Cn2c(=O)c3cccn3c3cccnc32)cc1)c1ccccc1 (stereo not drawn)	0	-	0	-	0
Clc1ccc(N/N=C/c2cccnc2)cc1	16µM[quencher]	0	0	0	?
CCc1ccc(NC(=O)N2CC=C(c3c[nH]c4ccccc34)CC2)cc1	13µM[quencher]	-	0	-	7.1µM
COc1ccc(CCNC(=O)c2ccc3c(c2)N(Cc2cccc(Cl)c2)C(=O)c2ccccc2S3=O)cc1OC (stereo not drawn)	0	-	0	-	0
Cc1ccc(CNC(=O)c2sc3nc4n(c(=O)c3c2C)CCCC4)cc1	0	-	0	-	?
Cc1ccccc1OCC(=O)NCC(=O)N/N=C/c1cccc([N+](=O)[O-])c1	0	0	0	0	0
COc1ccc(N2Cc3cccc(C(=O)Nc4cccc(F)c4)c3C2=O)cc1	0	-	0	-	0
COc1cc(/C=C2\SC(N3CCc4ccccc4C3)=NC2=O)cc(OC)c1OC	0	0	0	0	?
CCOC(=O)N/N=C1/C[C@@H](O)[C@@H](O)[C@@H]2[C@@H]3C(=O)N(C(C)(C)C)C(=O)[C@H]3CC[C@@H]12	0[11.6 µM]	-	0[11.6 µM]	-	0[11.5 µM]
CCCN1CCCc2cc(CN)ccc21	?	0	0	-	25µM
CC1CC1C(=O)OCC(=O)Nc1ccc(N=Nc2ccccc2)cc1 (stereo not drawn)	?	0	?	0	7.94µM

Screening data (PubChem)
